In PubChem BioAssay:
The source made the active and inactive calls.

Experiments:
Albumin (Bos taurus) = Albumin (Bos taurus) (UniProt P02769); test: bovine serum albumin binders on microarray, profiling panel, artefact control for SMM control protein annotation, biochemical, small-molecule microarray, Alexa647 label, 635/667 nm fluorescence (AID 1118); conditions: BSA-A647 binding, fluorescence 635 nm, higher = more signal;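 note: score merges 667 nm emission intensity and signal-to-noise per printed compound spot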
[1] = small-molecule microarray binders of probe aXIP, primary screen, biochemical, NeuroSMM set, 635/667 nm fluorescence (AID 1119); conditions: higher = more signal, called active from +8 up or from −8 down;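 note: probe is the protein aXip251-270 applied at 1 µg/mL to compound-printed slides; binding of probe to printed compounds measured as 667 nm fluorescence plus signal to noise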
[2] = small-molecule binders of probe aNOTCH3, primary screen, biochemical, small-molecule microarray, 635/667 nm fluorescence (AID 1120); conditions: higher = more signal;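 note: probe is a biotin-tagged antibody raised against NOTCH3 rather than NOTCH3 protein; score merges spot fluorescence near 667 nm with spot signal to noise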
[3] = small-molecule binders of probe aNOTCH2, primary screen, biochemical, small-molecule microarray, 635/667 nm fluorescence (AID 1121); conditions: higher = more signal;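 note: score merges feature fluorescence read at 667 nm with its signal to noise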
[4] = molecular target: Carbonic anhydrase 2 (Homo sapiens) (UniProt P00918); test: CAII small-molecule binders, profiling panel, biochemical, small-molecule microarray, Alexa647-labelled CAII (AID 1122); conditions: CAII-A647 binding fluorescence, higher = more signal
[5] = COS7 lysate on small-molecule microarray, probe aHis, 635 nm (AID 1123); conditions: COS7 cell lysate, fluorescence, higher = more signal;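 note: z-score combines 667nm fluorescence intensity with signal-to-noise per printed compound spot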
[6] = compound binding in COS7 lysate, probe aLAP1, primary screen, cell lysate, small-molecule microarray (AID 1124); conditions: probe aLAP1, fluorescence, higher = more signal;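 note: lysate comes from COS7 cells expressing LAP1 and is applied at 0.3 µg/mL; score merges spot fluorescence near 667 nm with signal-to-noise over triplicate slides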
Sam68 (KHDRBS1) = test: Sam68 small-molecule binders, primary screen, biochemical, small-molecule microarray, 635 nm fluorescence (AID 1125); conditions: small-molecule microarray binding, higher = more signal;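 note: score merges 667 nm channel intensity with signal to noise over triplicate slides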
[7] = test system: Chordin-like protein 2 (CHRDL2); test: CHRDL2 small-molecule binders, primary screen, biochemical, small-molecule microarray, 635 nm fluorescence (AID 1126); conditions: small-molecule microarray binding, fluorescence 635 nm; higher = more signal;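 note: printed compound slides probed with Chrdl2 protein at 4 µg/mL for 1 h at 4 C; score merges 667 nm emission intensity with signal to noise over three replicate slides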
[8] = molecular target: Concanavalin-A (Canavalia ensiformis) (UniProt P02866); test: ConA small-molecule binders, primary screen, artefact control for SMM control protein annotation, biochemical, small-molecule microarray, Alexa647 label, 635 nm (AID 1127); conditions: ConA-A647 binding fluorescence, higher = more signal;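 note: z combines 667 nm emission intensity with signal-to-noise across three replicate slides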
[9] = anti-His antibody binders, primary screen, artefact control for SMM control protein annotation, biochemical, small-molecule microarray, 635 nm fluorescence (AID 1128); conditions: anti-His Alexa647 antibody binding, higher = more signal;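 note: score merges feature fluorescence with signal-to-noise for each printed compound spot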
[10] = test system: Human papillomavirus type 1a E7 protein (residues 1-88); test: HPV1a E7 small-molecule binders, primary screen, biochemical, small-molecule microarray, residues 1-88, 635 nm (AID 1129); conditions: small-molecule microarray binding, fluorescence 635 nm; higher = more signal
[11] = molecular target: Focal adhesion kinase 1 (Homo sapiens) (UniProt Q05397); test: small-molecule microarray binders of FAK, primary screen, biochemical, 635/667 nm fluorescence, BSA, DTT (AID 1130); conditions: PTK2 binding, 635 nm fluorescence, higher = more signal;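 note: composite of spot emission at 667 nm and signal to noise over triplicate slides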
[12] = test system: Fibrinogen (Alexa647-labelled); test: fibrinogen binders on compound microarrays, profiling panel, artefact control for SMM control-protein annotation, biochemical, small-molecule microarray, 635/667 nm fluorescence (AID 1131); conditions: fibrinogen-A647 binding fluorescence, higher = more signal;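 note: z-score merges 667 nm fluorescence with per-spot signal-to-noise over triplicate slides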
[13] = molecular target: Follistatin (Homo sapiens) (UniProt P19883); test: follistatin binders on small-molecule microarrays, primary screen, biochemical, small-molecule microarray, 635/667 nm fluorescence (AID 1132); conditions: FST binding, 635 nm fluorescence, higher = more signal
[14] = molecular target: Fibroblast growth factor 2 (Homo sapiens) (UniProt P09038); test: FGF2 binders on small-molecule microarrays, primary screen, biochemical, small-molecule microarray, 635/667 nm fluorescence (AID 1133); conditions: small-molecule microarray binding, FGF2, fluorescence 635/667; higher = more signal
[15] = mitochondrial membrane potential change in A549 cells, profiling panel, cell-based, JC-1 fluorescence, basal, 24 h, 100 nL (AID 1138); conditions: higher = more signal;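 note: A549 lung adenocarcinoma cells under basal conditions with no added stimulus; test concentration not given here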
Lefty1 = Lefty1 binders on small-molecule microarrays, primary screen, biochemical, small-molecule microarray, 635/667 nm fluorescence (AID 1139); conditions: small-molecule microarray binding, fluorescence 635/667; higher = more signal
[16] = test system: wheat germ agglutinin (Triticum aestivum), Alexa647-labelled; test: wheat germ agglutinin binders on compound microarrays, profiling panel, artefact control for SMM control-protein annotation, biochemical, small-molecule microarray, 635/667 nm fluorescence (AID 1140); conditions: WGA-A647 binding, 635 nm fluorescence, higher = more signal;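 note: score merges 667 nm feature emission with signal to noise over triplicate slides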
[17] = molecular target: Luciferin 4-monooxygenase (Photinus pyralis) (UniProt P08659); test: firefly luciferase enzyme inhibitors, primary screen, biochemical, luminescence, purified enzyme, 2006 set (AID 1141); conditions: SteadyGlo luminescence, 30 min, higher = more signal, called active from +8 up or from −8 down;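 note: cell-free assay with purified firefly luciferase at 100 ng per well in PBS; test concentration not given here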
Chain of Luciferin 4-monooxygenase (Photinus pyralis) (P08659 whole entry, looked up): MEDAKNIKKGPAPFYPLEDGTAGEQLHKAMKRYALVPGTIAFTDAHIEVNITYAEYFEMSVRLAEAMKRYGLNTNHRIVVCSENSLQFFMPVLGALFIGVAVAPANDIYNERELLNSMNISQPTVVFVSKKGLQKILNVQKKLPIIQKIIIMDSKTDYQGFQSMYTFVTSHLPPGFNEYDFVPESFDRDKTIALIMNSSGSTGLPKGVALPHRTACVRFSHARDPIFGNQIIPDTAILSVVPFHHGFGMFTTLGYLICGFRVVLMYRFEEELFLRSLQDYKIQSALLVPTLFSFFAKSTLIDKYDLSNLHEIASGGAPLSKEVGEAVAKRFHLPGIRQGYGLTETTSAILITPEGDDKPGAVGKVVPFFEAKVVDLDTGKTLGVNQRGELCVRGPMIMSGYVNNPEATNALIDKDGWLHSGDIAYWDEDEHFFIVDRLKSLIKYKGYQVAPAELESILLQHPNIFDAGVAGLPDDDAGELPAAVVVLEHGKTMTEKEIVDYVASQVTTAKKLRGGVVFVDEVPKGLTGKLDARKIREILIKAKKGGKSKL

Chain of Albumin (Bos taurus) (P02769 whole entry, looked up): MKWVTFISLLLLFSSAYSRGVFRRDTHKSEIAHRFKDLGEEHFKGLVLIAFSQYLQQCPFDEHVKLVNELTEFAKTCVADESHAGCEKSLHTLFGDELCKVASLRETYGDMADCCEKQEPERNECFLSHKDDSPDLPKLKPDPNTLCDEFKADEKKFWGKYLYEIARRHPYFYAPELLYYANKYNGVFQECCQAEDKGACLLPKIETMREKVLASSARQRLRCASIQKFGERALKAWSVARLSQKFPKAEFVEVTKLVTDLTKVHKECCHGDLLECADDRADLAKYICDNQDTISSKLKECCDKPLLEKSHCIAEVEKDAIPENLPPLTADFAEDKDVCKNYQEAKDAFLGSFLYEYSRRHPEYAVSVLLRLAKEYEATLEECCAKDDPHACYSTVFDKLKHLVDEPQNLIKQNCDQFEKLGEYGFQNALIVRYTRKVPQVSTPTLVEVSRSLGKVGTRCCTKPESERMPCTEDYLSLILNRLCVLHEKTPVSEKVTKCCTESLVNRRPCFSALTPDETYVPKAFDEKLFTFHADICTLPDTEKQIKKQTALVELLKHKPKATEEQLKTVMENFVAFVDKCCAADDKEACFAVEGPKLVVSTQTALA
Chain of Follistatin (Homo sapiens) (P19883 whole entry, looked up): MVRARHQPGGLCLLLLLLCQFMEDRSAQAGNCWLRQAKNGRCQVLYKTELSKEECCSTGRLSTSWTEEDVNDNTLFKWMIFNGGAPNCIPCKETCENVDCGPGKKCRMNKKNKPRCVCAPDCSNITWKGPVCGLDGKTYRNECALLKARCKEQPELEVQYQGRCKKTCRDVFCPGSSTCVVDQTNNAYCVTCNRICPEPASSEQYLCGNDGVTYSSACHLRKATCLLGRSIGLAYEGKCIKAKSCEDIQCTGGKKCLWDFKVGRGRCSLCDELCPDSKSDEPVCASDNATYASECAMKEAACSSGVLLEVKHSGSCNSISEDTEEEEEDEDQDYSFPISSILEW
Chain of Focal adhesion kinase 1 (Homo sapiens) (Q05397 whole entry, looked up): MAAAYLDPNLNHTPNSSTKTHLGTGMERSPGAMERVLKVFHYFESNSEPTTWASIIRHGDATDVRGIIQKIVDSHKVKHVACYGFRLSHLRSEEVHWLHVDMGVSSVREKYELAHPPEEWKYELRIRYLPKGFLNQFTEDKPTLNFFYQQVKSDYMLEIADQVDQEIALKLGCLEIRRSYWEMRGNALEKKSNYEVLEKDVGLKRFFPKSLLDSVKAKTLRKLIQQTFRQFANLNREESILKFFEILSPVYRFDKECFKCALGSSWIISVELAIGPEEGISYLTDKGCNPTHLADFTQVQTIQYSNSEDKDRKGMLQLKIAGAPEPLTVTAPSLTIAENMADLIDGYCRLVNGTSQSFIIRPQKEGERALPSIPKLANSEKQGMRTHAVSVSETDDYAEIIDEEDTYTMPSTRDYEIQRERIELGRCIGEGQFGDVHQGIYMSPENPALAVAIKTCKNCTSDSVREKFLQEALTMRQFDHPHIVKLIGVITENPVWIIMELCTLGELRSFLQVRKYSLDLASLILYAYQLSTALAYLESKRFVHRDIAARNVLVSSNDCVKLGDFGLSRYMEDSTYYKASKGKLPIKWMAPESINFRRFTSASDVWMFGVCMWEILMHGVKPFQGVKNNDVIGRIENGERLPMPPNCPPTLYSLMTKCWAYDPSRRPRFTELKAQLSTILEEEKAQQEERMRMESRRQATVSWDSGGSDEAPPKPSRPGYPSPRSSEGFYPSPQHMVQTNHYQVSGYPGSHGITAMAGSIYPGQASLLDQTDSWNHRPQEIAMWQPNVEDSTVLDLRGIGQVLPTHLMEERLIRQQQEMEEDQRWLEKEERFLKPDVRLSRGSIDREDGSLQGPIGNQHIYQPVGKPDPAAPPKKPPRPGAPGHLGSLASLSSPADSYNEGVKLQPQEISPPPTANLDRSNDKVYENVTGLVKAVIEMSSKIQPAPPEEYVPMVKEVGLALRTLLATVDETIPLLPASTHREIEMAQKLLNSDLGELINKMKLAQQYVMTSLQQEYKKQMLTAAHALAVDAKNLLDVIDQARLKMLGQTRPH
Chain of Concanavalin-A (Canavalia ensiformis) (P02866 whole entry, looked up): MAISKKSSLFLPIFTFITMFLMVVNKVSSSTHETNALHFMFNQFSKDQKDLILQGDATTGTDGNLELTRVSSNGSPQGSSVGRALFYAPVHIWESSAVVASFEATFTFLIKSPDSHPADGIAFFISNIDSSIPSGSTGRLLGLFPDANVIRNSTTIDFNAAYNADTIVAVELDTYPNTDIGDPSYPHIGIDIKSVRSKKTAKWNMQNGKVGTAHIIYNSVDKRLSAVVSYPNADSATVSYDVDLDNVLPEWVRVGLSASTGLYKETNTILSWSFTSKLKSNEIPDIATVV
Chain of Fibroblast growth factor 2 (Homo sapiens) (P09038 whole entry, looked up): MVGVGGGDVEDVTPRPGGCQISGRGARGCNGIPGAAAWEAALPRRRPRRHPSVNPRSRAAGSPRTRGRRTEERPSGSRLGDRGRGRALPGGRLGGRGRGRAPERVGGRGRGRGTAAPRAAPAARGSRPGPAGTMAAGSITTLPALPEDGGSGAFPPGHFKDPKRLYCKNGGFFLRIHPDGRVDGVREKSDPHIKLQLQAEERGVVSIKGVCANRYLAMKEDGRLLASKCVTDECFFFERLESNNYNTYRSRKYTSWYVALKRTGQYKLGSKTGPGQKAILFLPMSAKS

Compound | composite z-score (Albumin (Bos taurus)) | composite Z-score [1] | composite z-score [2] | composite z-score [3] | composite z-score [4] | composite z-score [5] | composite z-score [6] | composite z-score (Sam68 (KHDRBS1)) | composite z-score [7] | composite z-score [8] | composite z-score [9] | composite z-score [10] | composite z-score [11] | composite z-score [12] | composite z-score [13] | composite z-score [14] | z-score [15] | composite z-score (Lefty1) | composite z-score [16] | z-score [17]
C=CCC(OC(C)=O)[C@@H]1[C@@H](N(Cc2cccc3ccccc23)C(=O)c2ccc(-c3ccccc3)cc2)c2cc(OCCCO)ccc2N1C(=O)Cc1ccc2ccccc2c1 (stereo not given in full) | 0.364 | -0.902 (inactive) | 0.0276 | -0.0809 | 0.268 | 0.376 | 0.0109 | -0.518 | 0.0624 | -0.214 | 0.203 | 0.0951 | -0.166 | -0.052 | 0.592 | 0.0824 | 0.412 | -0.415 | -0.194 | 0.223 (inactive)
COc1ccc(C(=O)Nc2cccc(CN3C(=O)[C@@]4(O[C@@H](CC(=O)N5CCC[C@H]5CO)[C@H]([Si](C)(C)c5ccc(OC)cc5)[C@H]4C)c4ccccc43)c2)cc1 | 0.343 | -0.0697 (inactive) | 0.0305 | -0.11 | 0.531 | 1.75 | -0.19 | 1.34 | 0.862 | 1.17 | 1.39 | 1.03 | 0.988 | 0.875 | 1.08 | 1.1 | 1.53 | 0.703 | 0.7 | -0.599 (inactive)
COC(=O)[C@@]1(Cc2ccc(OC)cc2)[C@H]2c3cc(C(=O)N4CCCC4)n(Cc4c(CO)[nH]cc(C)c4=O)c3C[C@H]2CN1C(=O)c1ccccc1 | 1.01 | -0.438 (inactive) | 0.0296 | 0.257 | 0.751 | 3.24 | 1.32 | 0.332 | -0.184 | 0.393 | 1 | 1.24 | 0.502 | 0.91 | -0.116 | -0.0376 | 0.534 | -0.116 | 0.723 | 0.835 (inactive)
CC(C)C[C@H]1NC(=O)C([C@@H](C)OCc2ccccc2)NC(=O)[C@@]23C(=O)N[C@@H](Cc4ccccc4)C2[C@H](C)[C@@]2(C)O[C@H]2C3/C=C/C/C=C\CNC1=O (stereo not given in full) | 0.616 | 0.0578 (inactive) | 0.2 | -0.0148 | 0.412 | 1.51 | 0.653 | 1.3 | 0.736 | 0.234 | 1.42 | 1 | 0.231 | 0.504 | 1.24 | 0.434 | 0.487 | 1.01 | 0.999 | -0.53 (inactive)
CC1CC/C=C\[C@H]2OC34C=CCN(c5ccc(Cl)cc5)C(=O)[C@H]3N(CCCCCCO)C(=O)[C@]4(C)C2C(=O)O1 (stereo not given in full) | -0.685 | 0.0185 (inactive) | -0.314 | 0.309 | 0.3 | 0.383 | -0.17 | -0.552 | -0.742 | -0.241 | 0.867 | -0.629 | -0.487 | -0.87 | -0.518 | -0.662 | 1 | -0.629 | -0.988 | -1.55 (inactive)
COCCCNC(=O)[C@@H]1c2ccccc2C(=O)N(Cc2ccc(OC(F)(F)F)cc2)[C@H]1c1ccc(CO)cc1 | 0.348 | -0.274 (inactive) | -0.0074 | -0.174 | 0.529 | 1.22 | 1.28 | 0.859 | 0.286 | 0.874 | 1.54 | 1.11 | 1.79 | 0.654 | 1.14 | 0.722 | 2.03 | 0.541 | 0.316 | -0.0459 (inactive)
O=C(NCc1ccccc1)[C@@H]1c2ccccc2C(=O)N(Cc2cc(C(F)(F)F)cc(C(F)(F)F)c2)[C@H]1c1ccc(CO)cc1 | -0.432 | -0.46 (inactive) | 0.104 | -0.008 | 0.185 | 1.55 | 0.92 | 1.3 | 0.755 | 0.609 | 0.618 | 1.14 | 0.576 | 0.638 | 1.36 | 1.06 | 0.473 | 0.991 | 0.452 | 1.14 (inactive)
COCCCNC(=O)[C@@]1(Sc2ccc(C)cc2)CC(=O)N(Cc2ccccc2C(F)(F)F)[C@@H]1c1ccc(CO)cc1I | 0.474 | -1.08 (inactive) | -0.402 | -0.121 | 0.175 | 1.08 | 0.295 | 0.188 | -1.51 | -0.89 | -1.39 | -2.04 | -0.905 | -1.75 | -1.59 | -1.5 | -0.288 | -1.78 | -1.47 | 0.166 (inactive)
COC(=O)[C@@]1(Cc2ccccc2)N=C(c2ccc(OCCCO)cc2)O[C@H]1c1ccccc1CN=[N+]=[N-] | -0.158 | 0.282 (inactive) | 0.0655 | -0.12 | 0.6 | 2.02 | -0.415 | 1.2 | -0.111 | 0.505 | 1.91 | 0.997 | 0.291 | 0.447 | 1.33 | 1.02 | -1.07 | 0.434 | 0.0777 | -2.05 (inactive)
C=CCNC(=O)[C@H]1[C@@H]2C(=O)O[C@@H](c3ccccc3)[C@@H](c3ccccc3)N2[C@@H](c2ccccc2OCCO)[C@]12C(=O)N(C(=O)OCCOC)c1ccc(C#Cc3ccc(OC)cc3)cc12 | 0.621 | -0.0052 (inactive) | -0.0613 | -0.146 | 0.609 | 1.94 | 1.1 | 1.24 | 0.0718 | 1.11 | 0.63 | 1.19 | 0.723 | 0.732 | 0.406 | 0.235 | -0.844 | 0.407 | 0.924 | -1.05 (inactive)
